# In PubChem BioAssay (NCI):
# The panel holds about 83,000 compounds, 20% with a hit somewhere; the sample as a whole holds those more often.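 Compound tested at a single concentration for 48 hours in 96-well plates; a percent growth value below 10 was scored as active.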 A number with no mark means an inactive call. Active and inactive are the calls of the source.
# Columns and labels:
# Test in all cases: NCI-60 one-dose screen, 48 h (100 = growth as untreated, 0 = no growth, -100 = all killed)
# Conditions in all cases: 10 µM
# NCI-H23 lung = test system: NCI-H23 lung
# NCI-H226 lung = test system: NCI-H226 lung
# HOP-62 NSCLC = test system: HOP-62 NSCLC
# NCI-H460 lung = test system: NCI-H460 lung
# HOP-92 NSCLC = test system: HOP-92 NSCLC
# NCI-H522 lung = test system: NCI-H522 lung
# A549/ATCC NSCLC = test system: A549/ATCC NSCLC
# 786-0 renal = test system: 786-0 renal
# COLO 205 colon = test system: COLO 205 colon
Compound,growth (NCI-H23 lung),growth (NCI-H226 lung),growth (HOP-62 NSCLC),growth (NCI-H460 lung),growth (HOP-92 NSCLC),growth (NCI-H522 lung),growth (A549/ATCC NSCLC),growth (786-0 renal),growth (COLO 205 colon)
COc1cc(-c2nn(-c3cccc(NC(=O)NCCNC(=O)c4cccc(C(F)(F)F)c4)c3)cc2-c2ccncc2)ccc1Cl,57%,70.8%,59.6%,18.7%,42.5%,24.4%,31.3%,17.4%,39.7%
O=C(CC(CC(=O)c1ccccc1)c1ccccc1O)c1ccccc1,92.8%,87.8%,85.8%,93%,88.9%,89.3%,93%,96.5%,106%
CCC(=O)OC1CCC2C3CCC(=O)OC3C(C)(CCC(=O)O)CC12C (configuration not stated),33.1%,60.1%,38.5%,42.6%,-1.1% (active),24.7%,,-41.7% (active),41.7%
COc1ccc(Cl)cc1Nc1nc(C(F)(F)F)ccc1C(=O)N/N=C/c1ccc(Cl)cc1,64.1%,52.1%,44.8%,26.9%,25.7%,31.6%,,13.6%,18%
CN(C)c1ccc(/C=N/NC(=O)c2ccccc2Nc2cccc(C(F)(F)F)c2)cc1,91.2%,101%,79.6%,96.3%,73%,83.2%,,90.1%,111%
O=C(COc1cccc(/C=C2\CSc3ccc(Cl)cc3C2=O)c1)c1ccc(Cl)cc1,75.1%,84.3%,83.6%,91.3%,15.6%,36.8%,,94.6%,115%
CCN(CC)CCN1c2nc3ccccc3cc2Sc2cc3ccccc3nc21,-5.59% (active),-10.6% (active),12.8%,-95.2% (active),-12.9% (active),-69.4% (active),,-40% (active),-73.9% (active)
CCCCCCCCCCOC(c1ccccc1)c1ccccc1,83%,85.5%,87.8%,101%,103%,75.8%,83.6%,98%,104%
Cc1ccc(NCCN(C)CC(C)O)c2c(=O)c3ccccc3sc12 (configuration not stated),57.4%,66.1%,48%,15.6%,32.4%,44.4%,21.6%,40.5%,-43.3% (active)
CN1CCN(CC(=O)Nc2cccc(-n3cc(-c4ccncc4)c(-c4ccc(Cl)c(O)c4)n3)c2)CC1,50.4%,74.3%,58.6%,13.3%,15.4%,18.1%,29.3%,33.6%,13.5%
COc1ccccc1/C=N\N/C(N)=N\N=C\c1ccccc1OC,26.8%,48.5%,-24.8% (active),2.85% (active),48.9%,4.02% (active),,7.99% (active),-10.9% (active)
Cc1[nH]c2ccccc2c1/C=N/Nc1ncnc2sc3c(c12)CCN(CC(=O)OC(C)(C)C)C3,91.6%,98%,92.4%,98.3%,61.2%,58.4%,65%,47.1%,63.4%
CC(=O)C1N=NCC1c1ccccc1 (configuration not stated),106%,98%,112%,98.8%,73.8%,88.5%,,110%,114%
CN1C(=O)C2(Nc3cc(Cl)ccc3S2)c2cc(Cl)ccc21 (configuration not stated),82.7%,80%,101%,95.2%,71.7%,95.2%,97.3%,102%,93.2%
CS(=O)(=O)c1nccc(-c2c(-c3cccc(O)c3)nc3sccn23)n1,109%,95.4%,95.9%,97.4%,29.8%,-2.17% (active),97.5%,77.2%,114%
COc1ccccc1N1CCCSC1=Nc1ccccc1,104%,107%,-5.39% (active),99.7%,68.4%,71.9%,99.2%,,104%
OCCn1cccn1,93.1%,99.9%,104%,102%,101%,101%,111%,109%,125%
O=C(N/N=C/c1ccc(Cl)cc1)c1ccc(Cc2n[nH]c(=O)c3cccnc23)cc1,90.6%,96.1%,97.3%,109%,95.2%,89%,103%,101%,104%
Nc1ncnc2c1ncn2C1(CO)OCC(O)C(O)C1O (configuration not stated),96.8%,107%,91.4%,107%,113%,82.4%,96.7%,101%,113%
CCn1c(SC/C(=N/O)c2ccccc2)nnc1-c1ccccc1,103%,108%,111%,102%,62.5%,112%,101%,105%,115%
COc1ccc2nc3cc(Cl)ccc3c(N)c2c1,-93.9% (active),36.7%,-94.3% (active),-75.2% (active),91.3%,-75.8% (active),-73% (active),-98.9% (active),-87.6% (active)
Cc1ccc(C(SCC(N)C(=O)O)(c2ccc(C)cc2)c2ccc(C)cc2)cc1 (configuration not stated),18.3%,64.1%,-48.3% (active),3.09% (active),-15.3% (active),-66.2% (active),14.6%,,0.644% (active)
Cc1cc(Cl)ccc1Nc1nc(C(F)(F)F)ccc1C(=O)N/N=C/c1cccc(O)c1,43.8%,38.8%,44.2%,30.9%,48.1%,40.2%,,-30.6% (active),28.2%
N#CC1=C(N)Oc2cc(N)ccc2C1c1cccnc1 (configuration not stated),92.1%,101%,92.7%,97.5%,111%,75%,100%,90.7%,113%
CCCCN(CCCC)C(=O)[C@H](CC)[C@@H]1CC[C@@H](C)[C@@H]([C@H](C)[C@@H](O)[C@@H](C)C(=O)[C@H](CC)C2O[C@]3(C=C[C@@H](O)[C@]4(CC[C@@](C)([C@H]5CC[C@](O)(CC)[C@H](C)O5)O4)O3)[C@H](C)C[C@@H]2C)O1 (some centres not stated),-11.8% (active),-2.42% (active),7.81% (active),-4.44% (active),-25.6% (active),-18.4% (active),9.11% (active),17.4%,-77.6% (active)
CCOC(=O)Cn1c(=O)c2sc3ncccc3c2n2nnc(-c3ccccc3)c12,100%,103%,95.4%,125%,71%,92.2%,107%,99.9%,104%
NC(CSC(c1ccccc1)(c1ccccc1)c1cccc2ccccc12)C(=O)O (configuration not stated),94.2%,96.6%,104%,98.8%,81.6%,104%,92.7%,98.2%,108%
Cc1ccc(/C=C2/C(=O)N(C)c3ccc(S(=O)(=O)Nc4ccc(C(C)(C)C)cc4)cc32)s1,67%,63.9%,24.8%,98%,79.2%,75.5%,68.5%,67.4%,86.5%
